# Screens from PubChem BioAssay.
# Shown are actives, neighbours in structure and some others; about 19% of the full set was active somewhere.
# IL1B secr inh = blocks inflammasome-driven IL-1 beta release. THP-1 LPS/ATP IL-1B secretion, AlphaLISA, 16 h; active compounds read low. activity change, % at 57.5 µM. actives 4.7% (n = 360,000); in the data active = activity change below about -50%; inconclusive = mostly about -30% to -49%; also: % is scaled to controls: 0 for no effect and ±100 for the full control effect
#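 THP-1 cells pretreated 1 hr with compounds (up to 57.5 uM final), then stimulated with LPS (250 ng/mL final) plus ATP (1.25 mM final); secreted IL-1B measured by AlphaLISA after 16 hr, decreased signal indicating inhibition.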
# HepG2 viability = HepG2 cytotoxicity, counter-screen for TGF-b inhibitors; HepG2 CAGA-GFP viability, ATP luminescence, 18 h; Potency, µM (titrated, usually from 46.1 µM), for inactives: top-dose activity change, negative = cytotoxicity, usual class: cytotoxic; actives 0.76% (n = 410,000); also: potency is read from the fitted curve at half-maximal effect
#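 CellTiter-Glo luminescence gave cytotoxicity after 18 hours at 37 degrees C. The cells were HepG2 CAGA-GFP in 1% FBS DMEM, stimulated with 500 pg/mL TGF-beta after compound addition. %Activity was normalised to no-cell wells (complete cell-killing) and DMSO (no toxicity), and curves were fitted and classified.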
# TDP1 cell CPT = growth inhibition of DT40 Tdp1-/-;hTDP1 cells with camptothecin (screen for TDP1 inhibitors) | Potency, µM (doses to about 46.2 µM), inactives show at the top dose activity change, negative = growth inhibition, usual class: inhibitors | actives 12% (n = 420,000) | chicken DT40 Tdp1-/-;hTDP1 cells + 20 nM CPT, ATP luminescence, 48 h | AID 686979; also: potency is read from the fitted curve at half-maximal effect; % is scaled to controls: 0 for no effect and ±100 for the full control effect; nearly all actives have a fitted effect of over 55% in size
#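 Cell growth measured by CellTiter-Glo luminescence after a minimum 48 h, 37 C compound exposure with 20 nM CPT in Tdp1-knockout DT40 cells stably expressing hTDP1, seeded 400/well; qHTS titration format.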
# TDP1 cell noCPT = qHTS for Inhibitors of human tyrosyl-DNA phosphodiesterase 1 (TDP1): qHTS in cells in absence of CPT; Potency, µM (doses to about 46.2 µM), for inactives: at the top dose activity change, negative = growth inhibition, hits mostly inhibitors; DT40 Tdp1-/- hTDP1 cells, no CPT, ATP luminescence, 48 h; actives 15% (n = 420,000); also: potency is read from the fitted curve at half-maximal effect; % is scaled to controls: 0 for no effect and ±100 for the full control effect; nearly all actives have a fitted effect of over 55% in size
#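 DT40 Tdp1-/-;hTDP1 cells, no CPT (DMSO vehicle only), 400 cells/well; compounds pin-transferred; ≥48 hr, 37 °C; CellTiter-Glo 30 min RT dark, luminescence read.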
# TDP1 inh = TDP1 (human) enzyme inhibition; Potency, µM (doses to about 130 µM), for inactives: at the top dose activity change, negative = inhibition, usual class: inhibitors; recombinant TDP1, AlphaScreen DNA substrate cleavage; Q9NUW8; actives 0.28% (n = 350,000); AID 485290; also: potency is read from the fitted curve at half-maximal effect; % is scaled to controls: 0 for no effect and ±100 for the full control effect; nearly all actives have a fitted effect of over 40% in size
# Target sequence (Q9NUW8 whole entry, looked up): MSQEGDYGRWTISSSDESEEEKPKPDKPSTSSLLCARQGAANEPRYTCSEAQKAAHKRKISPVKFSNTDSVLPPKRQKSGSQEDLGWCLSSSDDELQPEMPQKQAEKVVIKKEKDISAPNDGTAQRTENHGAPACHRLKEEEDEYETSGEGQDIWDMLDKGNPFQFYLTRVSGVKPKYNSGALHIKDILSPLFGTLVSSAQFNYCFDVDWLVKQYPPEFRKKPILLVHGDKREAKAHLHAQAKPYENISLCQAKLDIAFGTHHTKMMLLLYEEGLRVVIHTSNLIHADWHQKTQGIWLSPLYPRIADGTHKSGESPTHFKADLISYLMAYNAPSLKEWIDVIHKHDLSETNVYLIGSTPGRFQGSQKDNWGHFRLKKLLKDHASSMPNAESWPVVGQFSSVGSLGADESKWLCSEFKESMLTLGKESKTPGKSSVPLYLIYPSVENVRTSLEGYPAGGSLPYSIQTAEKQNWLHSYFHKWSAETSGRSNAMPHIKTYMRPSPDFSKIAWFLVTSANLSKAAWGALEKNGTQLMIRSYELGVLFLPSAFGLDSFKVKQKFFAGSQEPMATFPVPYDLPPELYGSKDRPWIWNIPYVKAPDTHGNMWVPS
#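 Tdp1 1 nM final; 15 min RT w/ cpd; substrate 15 nM, 5 min; beads 10 ug/ml, 10 min; AlphaScreen read. Neg ctrl: no enzyme.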
# TGFb inhibitor = blocks TGF-b signaling. HepG2 CAGA-GFP TGF-b/SMAD3 reporter, GFP fluorescence, 18 h; TGF-beta stimulated, 500 pg/mL final. actives 1.2% (n = 410,000). Potency, µM (doses to about 46.1 µM), without a hit: at the top dose activity, negative = inhibition, usual class: inhibitors; also: potency is read from the fitted curve at half-maximal effect; % is scaled to controls: 0 for no effect and ±100 for the full control effect; nearly all actives have a fitted effect of over 65% in size
#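 Read-out: total well GFP (ex488/em500-530) summed from mean per-cell fluorescence. Cells: HEPG2 CAGA-GFP, 1% FBS DMEM, 18 h at 37 degrees C with 500 pg/mL final TGF-beta. Unstimulated wells served as the full-inhibition control; stimulated DMSO wells = 0%.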
# Numbers without * were called inactive; ? = inconclusive; · = no result given; [ ] = dose if it differs, or a comment. Unless noted, calls follow the shape of the dose curve; as a rule, active = well fitted curve in the direction sought with a large enough effect; inconclusive = small, poorly fitted or top-dose-only effect, or another doubt; inactive = no such curve, though single readings can be large; an effect the other way counts as inactive or inconclusive.
SMILES,IL1B secr inh,HepG2 viability,TDP1 cell CPT,TDP1 cell noCPT,TDP1 inh,TGFb inhibitor
COc1ccc(N2CCN(C(=O)CCCn3c(=S)[nH]c4cc5c(cc4c3=O)OCO5)CC2)cc1,-16,-12%,-20%,-6%,4%,5%
O=C(c1nc2ccc(Cl)cn2c1CNCC[C@@H]1C[C@@H]2C=C[C@H]1C2)N1CCCCCCC1,-72*,-37%,?,?,5%,?
CCCCSc1nc2sc3c(c2c(=O)n1-c1ccc(C)cc1)CCN(C)C3,?,-3%,16µM*,15µM*,·,?
O=C(Nc1ccc2c(c1)oc1ccccc12)C1CC1,43,2%,15µM*,9.2µM*,4%,-5%
O=C(CCCCCN1C(=O)c2ccccc2C1=O)Nc1ccccc1,4,7%,2%,-22%,2%,-26%
Cc1cccc(-c2noc(CCC(=O)NCc3ccccc3)n2)c1,3,-17%,-21%,-6%,0%,10%
COC(=O)c1cnn(-c2ccccc2)c1/C=N/NC(=S)Nc1ccccc1,91,58%,?,21µM*,10%,1%
COc1ccc(NC2CCCN(C(=O)CSc3ccccc3)C2)cc1OC (centres undefined),-11,-20%,?,-35%,7%,-12%
Cn1c(=O)c2c(SCC(=O)NCc3ccc(F)cc3)nc(-c3ccccc3Cl)nc2n(C)c1=O,·,1%,?,?,-3%,-4%
Cc1csc(=O)n1CCC(=O)OCC(=O)Nc1ccc(C(N)=O)cc1,7,-11%,-9%,0%,-13%,-2%
CC1(C)OC2CC3C4CCC5=CC(=O)C=C[C@@]5(C)[C@]4(F)C(O)C[C@@]3(C)[C@]2(C(=O)CO)O1 (some centres undefined),·,·,1%,1%,11%[56.1 µM],·
CCCCn1c2c(c(=N)c3ccccc31)CCC2,-2,0%,?,?,1%,-16%
CCCN1CCN(CCCNC(=O)Cn2c(-c3cccs3)cc3ccccc32)CC1,·,-16%,?,?,-5%,1%
COc1cccc2c1C(=O)/C(=C/c1ccc(N(C)C)cc1)C2,·,-35%,?,?,·,-3%
Cc1ccc2nc(CN3CCN(S(=O)(=O)c4ccccc4)CC3)oc2c1,·,-19%,-26%,-24%,-1%,-25%
O=C(COC(=O)c1ccc(-c2ccc([N+](=O)[O-])cc2)o1)NC(=O)NC12CC3CC(CC(C3)C1)C2,-24,-6%,16µM*,13µM*,4%,-4%
Clc1cccc(CNCCCSc2nnnn2-c2ccccc2)c1,·,-50%,?,?,-2%,0%
CN1CCN(c2nc(-c3ccccc3)nc(-c3ccc(F)cc3)c2C#N)CC1,-61*,-2%,?,?,0%,-7%
COc1ccccc1CNC(=O)c1cnn(-c2ccc(F)cc2F)c1C1CCN(C(=O)OC(C)(C)C)CC1,·,-22%,16µM*,?,6%,0%
O=C(Nc1ccc2nn(-c3ccccc3)nc2c1)c1ccc2c(c1)OCO2,-12,-47%,16µM*,21µM*,·,0%
COc1ccc(CNC(=O)CCCN2C(=O)CCn3nc(-c4cn(C)c5ccccc45)cc32)cc1,·,-9%,-27%,?,1%,-13%
CC(=O)N1c2ccc(S(=O)(=O)NCCC(=O)NC3CCC(C)CC3)cc2CC1C (centres undefined),29,7%,-18%,-8%,0%,13%
Cc1ccsc1C(=O)NCCC(c1ccccc1)c1ccccc1,?,-7%,1%,?,-12%,?
COc1ccc(C(=O)Oc2cccc(Nc3ncnc4ccccc34)c2)cc1OC,0,0%,?,18µM*,5%,-2%
CCc1ccc(S(=O)(=O)c2c(C(=O)c3ccccc3)cnc3ccc(CC)cc23)cc1,·,-22%,15µM*,15µM*,6%,?
SMILES,IL1B secr inh,HepG2 viability,TDP1 cell CPT,TDP1 cell noCPT,TDP1 inh,TGFb inhibitor
Cc1nn(C(=O)c2cccc([N+](=O)[O-])c2C)c(C)c1S(=O)(=O)N1CCCCCC1,·,-2%,-22%,-7%,4%,0%
Cc1oc(-c2ccccc2F)nc1CN1CCC(C(=O)NCCC2=CCCCC2)CC1,-13,-2%,?,23µM*,5%,-9%
CC1(C)C(=O)OC(c2cc(Br)ccc2O)C(C)(C)C1=O (centres undefined),-15,-29%,?,21µM*,-3%,0%
COCCC(=O)N1CCCC(C(=O)c2ccc(Oc3ccccc3)cc2)C1 (centres undefined),-1,-24%,-29%,21µM*,-3%,-29%
CC1=C(c2ccc(C(C)C)cc2)S(=O)(=O)N=C1N1CCC(C(=O)NCc2ccc(C)o2)CC1,·,-3%,?,?,5%,-4%
CCN(CC)CCCNC(=O)C1CCC(CNS(=O)(=O)c2c(C)cc(C)cc2C)CC1 (centres undefined),-1,-17%,?,-14%,·,-1%
O=C1c2ccccc2C(=O)N1c1cc(=O)c2ccccc2[nH]1,·,·,·,·,2%,·
C=CCN(CC=C)C(=O)Nc1ccc2nc(C)sc2c1,15,3%,-25%,21µM*,1%,1%
Cc1cc(Cn2nnc3ccccc32)c(O)c(C(C)(C)C)c1,25,-17%,16µM*,16µM*,-8%,?
COc1cc(NC(=O)Cn2nnnc2-c2ccccc2F)cc(OC)c1OC,·,-9%,-13%,-21%,0%,-20%
COc1ccc(S(=O)(=O)N2CCOCC2)cc1C(=O)N(C)CCOc1ccc(Cl)cc1,3,-31%,?,16µM*,1%[56.1 µM],-33%
C=CC[n+]1c(-c2ccc(OC)c(OC)c2)csc1NNC(=O)Nc1ccccc1,-75*,-38%,7.3µM*,6.5µM*,7%,?
COc1cccc2c1Oc1ncccc1N(c1ccc(C(=O)NCc3cccc(C)c3)s1)C2,·,0%,?,?,-3%,2%
